Drawing on PubChem BioAssay AID463173 (ICCB-Longwood Screening Facility, Harvard Medical School, 2010), this text covers survival for 91 molecules.

The campaign covered roughly 52,000 compounds. About 4,300 (8.3%) were called active. Cut-off read from the data, not from the text of the source: active = survival mostly below about 52% (no sharp cut-off); inactive = mostly above about 56%. The entries come from a sample that favours actives as a whole.

In the experiment the test system is DeltatarO mutant. The experiment is described as follows: growth inhibition of S. aureus wild type versus tarO mutant, primary screen, teichoic acid synthesis inhibitors, RN4220, OD600 (AID 463173). Conditions: OD600, 18 h, stronger effect = lower value, screened at 18.75 µg/mL (by protocol).
In the case of `CC1(NS(C)(=O)=O)CC=CC1`, the survival is 115% (inactive).
`Cc1ccc(NC(=O)c2c(NC(=O)Cc3ccccc3)sc3c2CCC3)cc1`: the survival is 24% (active).
As for `CCCCC1CCC(C(=O)N2CC(=O)Nc3ccc(Cl)cc3C2c2ccc(F)cc2)CC1` (stereo unspecified), the survival is 40% (active).
As to `FC(F)(F)c1ccc2c(c1)ncc1c(-c3ccccc3)nn(-c3ccccc3)c12`, the survival was 125% (inactive).
The figure for `CCc1ccc(NC(=O)CSC2=Nc3ccccc3C3=NC(CC(=O)NC4CCCCC4)C(=O)N23)cc1` (stereo unspecified) is 86% (inactive); for `Cc1ccc2cc3cc(C(=O)N4CCN(c5ccccc5)CC4)oc3nc2c1` it is 61% (inactive).
As to `COc1ccc(CNC(=O)c2cnc(N(C)C)nc2)cc1`, the survival is 73% (inactive).
With `CCC(=O)N1CCc2cc(Br)cc(S(=O)(=O)CCC(=O)NCc3ccc(Cl)cc3)c21`, the survival is 78% (inactive).
In the case of `O=C(CCCc1nc(-c2ccc(Cl)cc2)no1)NCc1ccco1` it was 54% (inactive); in that of `COc1ccc(-c2cc3ccc(O)c(CN4CCC(C)CC4)c3oc2=O)cc1`, 71% (inactive); in that of `O=C(NCc1ccc2c(c1)OCO2)c1ccc2c(c1)N(Cc1c(F)cccc1Cl)C(=O)c1ccccc1S2`, 86% (inactive).
Regarding `COc1ccc(-c2nc(Cn3c(SCc4ccccc4F)nc4cccnc43)c(C)o2)cc1`, the survival is 69% (inactive).
Take `COc1ccc(CNCCC(c2ccc3c(c2)OCO3)c2ccccc2OC)cc1` (stereo unspecified): the survival was 1% (active).
Consider `COc1cc2nc(SCc3ccc(C)cc3)n3nc(CCn4nc(C)cc4C)nc3c2cc1OC`, for which the survival is 58% (inactive).
As to `COc1ccc2c(c1)Cc1sc(NC(=O)c3ccc(Cl)cc3)nc1-2`, the survival is 80% (inactive).
In the case of `COc1ccc(OC)c(CNC(=O)CCc2c(C)nc3c(c2C)c(=O)n(C)c(=O)n3C)c1` it was 89% (inactive); in that of `COC(=O)c1cc2sccc2n1Cc1ccccc1`, 35% (active).
The figure for `O=C(NC1CCCC1)C(c1ccccc1)N(Cc1ccc2c(c1)OCO2)C(=O)c1ccco1` (stereo unspecified) is 73% (inactive).
With `O=C(COc1ccc(S(=O)(=O)N2CCCC2)cc1)N1CCCC1`, the survival is 91% (inactive).
Take `COC(=O)c1ccccc1NC(=O)c1cc(=O)c2ccc(C)c(C)c2o1`: the survival is 72% (inactive).
Turning to `COc1ccc(-n2c(=O)c3c4c(sc3n(Cc3ccccc3)c2=O)CN(C(C)=O)CC4)cc1OC`, the survival is 67% (inactive).
For the molecule `COc1ccc(C2CC(=O)c3cnc4c(-c5ccccc5)c(C)nn4c3C2)c(OC)c1` (stereo unspecified), the survival was 82% (inactive).
For `COc1cccc(C(=O)Nc2ccccc2C(=O)OCc2cc(=O)n3nc(C4CC4)sc3n2)c1`, the survival is 65% (inactive).
In the case of `Cc1ccc(C)c(-c2[nH]c3c(c2-c2c(-n4cccc4)n(C)c(=O)[nH]c2=O)c(=O)[nH]c(=O)n3C)c1` it was 59% (active).
For `O=C(NC1CCCCC1)N(Cc1nc2ccccc2c(=O)[nH]1)C1CCCC1`, the survival was 85% (inactive).
Consider `Cc1ccc(OC(=O)c2cc(-c3ccc4c(c3)OCCO4)on2)cc1C`, for which the survival is -2% (active).
For the molecule `CCOC(=O)CSc1ncnc2sc3c(c12)CCC3`, the survival was 96% (inactive).
Consider `CCn1cc2nc(SCc3cccc(C(F)(F)F)c3)n(Cc3ccc(Cl)cc3)c(=O)c2n1`, for which the survival was 124% (inactive).
The figure for `Cc1cccc(N2CCN(C(=O)Cn3ncc4c5ccccc5n(C)c4c3=O)CC2)c1C` is 73% (inactive).
Regarding `COc1ccc(C(=O)NNc2ncnc3c2cnn3-c2ccc(C)c(Cl)c2)cc1`, the survival is 69% (inactive).
In the case of `Cc1ccc(Nc2nc(N)nc(CSc3nc4ccccc4s3)n2)cc1` it was 25% (active); in that of `Cc1ccc(Cl)cc1NC(=O)Cn1c(=O)n(Cc2ccc(C(=O)NCc3ccc4c(c3)OCO4)cc2)c(=O)c2ccccc21`, 90% (inactive); in that of `Nc1nonc1-c1nc2ccccc2n1CC(=O)Nc1ccccc1C(=O)O`, 45% (active).
With `Cc1cc(C)cc(NC(=O)CSc2nc(-c3ccccc3)c3cc(F)ccc3n2)c1`, the survival is 87% (inactive).
With `COc1ccc(NC(=O)CCCS(=O)(=O)c2nc(-c3ccccc3OC)cc(C(F)(F)F)n2)c(OC)c1`, the survival was 46% (active).
Turning to `CCOC(=O)c1c(NC(=O)C2c3ccccc3Oc3ccccc32)sc(C)c1CC`, the survival was 24% (active).
As for `COc1ccc(NC(=O)CSc2nc(-c3ccco3)cc(C(F)(F)F)n2)cc1Cl`, the survival is 38% (active).
With `Cc1ccc(NC(=O)CCC(=O)N2Cc3ccccc3Oc3ncccc32)c(C)c1`, the survival was 99% (inactive).
`CCc1ccc(NC(=O)c2ccc(NS(=O)(=O)c3c(C)noc3C)cc2)cc1`: the survival is 48% (inactive).
In the case of `Cc1ccc(NC(=O)CSc2nc3ccccc3c(=O)n2CCC(=O)NC2CCCCC2)cc1C`, the survival was 86% (inactive).
Turning to `CCOc1ccc(NC(=O)NCCN2CCN(c3cccc(C)c3C)CC2)cc1`, the survival was 60% (inactive).
As to `COc1ccc(S(=O)(=O)n2nc(-c3ccco3)nc2NCc2ccc(OC)c(OC)c2)cc1`, the survival was 55% (inactive).
`COc1ccc(N2CCN(CC(O)COc3c(OC)cccc3OC)CC2)cc1` (stereo unspecified): the survival was 71% (inactive).
In the case of `COC(=O)CSc1nc(-c2ccccc2)cc(C(F)(F)F)n1`, the survival was 88% (inactive).
For the molecule `Cc1ccc(SCC(=O)Nc2ccc3oc(-c4cccc(Cl)c4)nc3c2)cc1`, the survival was 72% (inactive).
For the molecule `COCc1nc2ccccc2n1CCOc1cccc(C)c1`, the survival was 39% (active).
On to `Cc1c(C(=O)Nc2ccncc2)oc2ccccc12`, for which the survival was 98% (inactive).
The figure for `COC(=O)c1ccc(NC(=O)CSc2nc(=O)[nH]c3c2CCCC3)cc1` is 75% (inactive); for `O=C(NCCc1csc(-c2cccc(F)c2)n1)c1ccco1` it is 94% (inactive).
`Cc1ccc2onc(CC(=O)N3CCN(c4ccccc4F)CC3)c2c1`: the survival was 71% (inactive).
As for `CCOc1ccccc1CNC(=O)CN(c1ccc(C)cc1)S(=O)(=O)N(C)C`, the survival was 70% (inactive).
On to `Cc1c(C(=O)NCc2cccc(Br)c2)oc2ccc3c(c12)C(=O)CC(C)(C)O3`, for which the survival is 61% (inactive).
For `Cn1c(=O)oc2cc(S(=O)(=O)CCC(=O)NCCc3ccccc3)ccc21`, the survival is 96% (inactive).
As for `COc1cccc(-n2c(=O)c3c(C)c(C)sc3n(CC(=O)NCCc3ccc(OC)c(OC)c3)c2=O)c1`, the survival was 94% (inactive).
As for `CCNc1nc(Oc2ccc(=O)n(-c3ccccc3)n2)nc(N(C)C)n1`, the survival was 84% (inactive).
`CC(C)(C)NC(=O)c1oc2ccccc2c1NC(=O)c1ccc(F)cc1`: the survival was 71% (inactive).
In the case of `CCC(=O)Nc1nnc(C(C)(C)C)s1` it was 51% (active); in that of `COc1ccc(CNC(=O)c2ccc(Cn3c(=O)c4cccn4c4cccnc43)cc2)cc1OC`, 67% (inactive).
For the molecule `CCOc1ccc(NC(=O)c2ccc3c(=O)n4c(nc3c2)CCCCC4)cc1`, the survival is 139% (inactive).
In the case of `CC(C)C1N=C2c3ccccc3N=C(SCC(=O)NCc3ccc(F)cc3)N2C1=O` (stereo unspecified) it was 73% (inactive).
On to `C1CCC(N2CCC(N3CCCCC3)CC2)CC1`, for which the survival is 91% (inactive).
In the case of `Cc1ccc(NC(=O)CSc2nc(C)c(Cc3ccccc3)c(=O)[nH]2)cc1C` it was 84% (inactive).
In the case of `Cc1cc(C(=O)Nc2cccc(C(F)(F)F)c2)c2c(C)nn(-c3cccc(F)c3)c2n1` it was 17% (active); in that of `COc1cccc(NC(=O)CSc2nnc(COc3ccc(Cl)cc3)o2)c1`, 57% (active).
As to `O=C(Nc1cc(-c2nc3cc(Cl)ccc3o2)ccc1Cl)c1cc2ccccc2o1`, the survival was 82% (inactive).
For the molecule `Cc1ccc(Cn2ccn(CC(=O)Nc3c(C)cc(C)cc3C)c(=O)c2=O)cc1`, the survival was 47% (inactive).
Consider `CCCCN(CCCC)c1nc(-c2ccccc2)nc2ccccc12`, for which the survival is 30% (inactive).
In the case of `CCN(CC)C(=O)CSc1nc2cc3c(cc2c(=O)n1CCCC(=O)NCc1ccc(OC)cc1)OCO3`, the survival is 71% (inactive).
As to `COc1ccc(C(=O)NCCn2cc(SCc3ccc(C(F)(F)F)cc3)c3ccccc32)cc1OC`, the survival is 72% (inactive).
Regarding `Cc1ccc(N2C(=O)N(CC(=O)C(C)(C)C)c3ccccc3S2(=O)=O)cc1C`, the survival was 91% (inactive).
As to `Cc1nc2ccn(Cc3ccco3)c(=O)c2cc1C(=O)NCc1ccccc1F`, the survival is 86% (inactive).
As to `COc1cc(CNc2ccc3c(c2)ncn3C(C)C)cc(OC)c1OC`, the survival was 64% (inactive).
In the case of `CCOC(=O)c1c(NC(=O)CCCOc2ccc(C)cc2)sc2c1CCC(C)C2` (stereo unspecified), the survival is 10% (active).
As for `CCc1nn(CC(=O)NCCCc2ccccc2)c(=O)c2cc3ccccc3n12`, the survival was 90% (inactive).
As to `CCc1ccc2oc(-c3ccc(NC(=O)c4cc5ccccc5o4)cc3)nc2c1`, the survival is 40% (active).
Turning to `O=C(CSc1cn(CC(=O)N2CCOCC2)c2ccccc12)Nc1ccccc1F`, the survival was 88% (inactive).
In the case of `Cc1ccc(C(=O)c2sc(Nc3ccccc3F)c(S(=O)(=O)c3ccccc3)c2N)c(C)c1`, the survival is 74% (inactive).
In the case of `CCc1ccc(NC(=O)N2CCOc3ccc(Cl)cc32)cc1` it was 65% (inactive); in that of `Cc1cc(N2CCC(C)CC2)nc2ccc(NC(=O)CCC(=O)N3CCN(c4ccccc4F)CC3)cc12`, 52% (inactive).
On to `COC(=O)c1ccc(Cl)cc1NC(=O)N1CCCn2nc(C)cc21`, for which the survival was 94% (inactive).
With `CCc1ccccc1Nc1nc2cc(Cl)c(Cl)cc2nc1-n1nc(C)cc1C`, the survival is 89% (inactive).
As to `CCCCC(=O)Nc1nnc(S(=O)(=O)N(C)Cc2ccccc2)s1`, the survival is 91% (inactive).
`CC1=C(C(=O)NCc2cccc(F)c2)C2(CCCCC2)OC1=O`: the survival is 37% (active).
For `CCN1C(=O)C(Cc2nc3ccccc3c(=O)n2-c2cccc(C)c2)c2ccccc21` (stereo unspecified), the survival was 50% (inactive).
As for `CC(C)(C)C(=O)N1CCN(c2nc3c(F)cccc3s2)CC1`, the survival was 82% (inactive).
On to `COc1ccc(OC)c(NC(=O)c2c(NCc3ccc(C)o3)sc3c2CCC(C)C3)c1` (stereo unspecified), for which the survival was 52% (active).
Consider `O=C(NC1CC(=O)N(c2ccc(F)cc2)C1)c1ccc(S(=O)(=O)N2CCOCC2)cc1` (stereo unspecified), for which the survival was 93% (inactive).
In the case of `CCCCNC(=O)Cn1ncc2c(C)n(Cc3cccc(Cl)c3)c(C)c2c1=O`, the survival is 93% (inactive).
For the molecule `Cc1cc(C)c2c(=O)cc(C(=O)Nc3ccc(S(=O)(=O)N(C)Cc4ccccc4)cc3)oc2c1`, the survival is 61% (inactive).
In the case of `Cc1cc(C)c(C#N)c(SCC(=O)Nc2sc3c(c2C#N)CCC(C(C)(C)C)C3)n1` (stereo unspecified), the survival was 75% (inactive).
In the case of `CCSc1nnc2c(n1)OC(c1ccc(C)s1)Nc1ccccc1-2` (stereo unspecified) it was 71% (inactive).
